Screening data (PubChem)
Only some compounds are listed: those with a hit (about 10% of all), similar ones and a draw of the others.
GLS inhibitor: qHTS for Inhibitors of Glutaminase (GLS). Glutaminase kidney isoform, mitochondrial (Homo sapiens), O94925. Potency, µM (top dose mostly 45.5 µM), hits mostly inhibitors. GLS enzymatic activity, qHTS titration. 0.21% of 410,000 active
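Coupled fluorescence readout: glutamate oxidase/HRP/Amplex Red detect glutamate formed by hKGA from L-glutamine (1 mM solution added). Buffer 45 mM KH2PO4 pH 8.2, 0.02% Tween-20; reads at t0 and 30 min RT.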
BAZ2B inh: qHTS Assay for Inhibitors of BAZ2B; Bromodomain adjacent to zinc finger domain protein 2B (Homo sapiens), Q9UIF8; AlphaScreen BAZ2B-H3K14Ac peptide displacement; Potency, µM (titrated, usually from 114 µM), hits mostly inhibitors; 4.4% of 360,000 active; note: nearly all actives have a fitted effect of over 60% in size
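AlphaScreen displacement: compounds (up to 110uM) incubated 30 min at room temperature with a preformed 50 nM BAZ2B/50 nM biotinylated H3K14Ac peptide complex in PBS pH 7.4 with Tween-20. Donor and acceptor beads at 10 ug/mL final added, 20 min light-protected before reading.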
JMJD2A Tudor: qHTS Assay for Inhibitors of JMJD2A-Tudor Domain. Lysine-specific demethylase 4A (Homo sapiens), O75164. AlphaScreen JMJD2A-Tudor / H3K4me3 peptide binding. Potency, µM (titrated, usually from 114 µM), most hits filed as inhibitors. 4.4% of 390,000 active. AID 504339, 2011; note: nearly all actives have a fitted effect of over 50% in size
G9a block: qHTS Assay for Inhibitors of Histone Lysine Methyltransferase G9a | 8.8% of 350,000 active | G9a H3K9 monomethylation, AlphaScreen, 2 h | Histone-lysine N-methyltransferase EHMT2 (Homo sapiens), Q96KQ7 | AID 504332, 2011 | Potency, µM (top dose mostly 102 µM), hits mostly inhibitors; note: nearly all actives have a fitted effect of over 75% in size
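AlphaScreen read-out: biotin-H3K9 peptide (500 nM) methylation by 20 nM enzyme with 20 uM SAM, 2 h at room temperature after 15 min compound preincubation; anti-monomethyl H3K9 antibody plus donor/acceptor beads, 10 min dark.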
HP1b binding inh: HTS for Inhibitors of HP1-beta Chromodomain Interactions with Methylated Histone Tails; Chromobox protein homolog 1 (Homo sapiens), P83916; AlphaScreen HP1-beta / biotin-H3K9me3 peptide binding; Potency, µM (top dose mostly 114 µM), usual class: inhibitors; 0.56% of 390,000 active; note: nearly all actives have a fitted effect of over 70% in size
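AlphaScreen: HP1-beta (50 nM) preformed 30 min with biotin-H3(1-18)K9me3 peptide (50 nM) in PBS pH 7.4, 0.01% Tween-20. Compound added for 30 min at RT, then streptavidin donor/nickel chelate acceptor beads (10 ug/mL) for 30 min.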
Large screens that a line does not name were inactive; ! = a repeat was not active. Calls come from the whole dose curve; as a rule, active = well fitted curve in the direction sought with a large enough effect; inconclusive = small, poorly fitted or top-dose-only effect, or another doubt; inactive = no such curve, though single readings can be large; an effect the other way counts as inactive or inconclusive.

CCN(CC)CCNC(=O)c1c(O)c2c([nH]c1=O)CCCC2	G9a block 79µM
CCn1c(C)c(P(=O)(N2CCOCC2)N2CCOCC2)c2ccccc21	none
COc1ccc(NC2CCCN(C(=O)c3ccccc3C(F)(F)F)C2)cc1 (stereo unspecified)	BAZ2B inh inconclusive, G9a block 40µM
CCCNC(=O)Cn1cnc2sc(C(=O)NCCN(CC)CC)c(C)c2c1=O	G9a block 79µM
CC1=C(Sc2nc3ccccc3[nH]2)C(=O)NC(C)(C)C1	none
CC1=NN(C(N)=S)C(=O)C1N=Nc1ccccc1 (stereo unspecified)	none
CCN(CC)c1ccc(NC(=O)c2cccc(C)c2OC)c(C)c1	BAZ2B inh 35µM, JMJD2A Tudor 40µM, G9a block 3.5µM, HP1b binding inh inconclusive
CC(=O)Nc1ccc(N=NN2CCOCC2)cc1	G9a block 8.91µM, HP1b binding inh inconclusive
CCC1(C)Cc2nc3[nH]c(=S)n(-c4ccccc4C)c(=O)c3cc2CO1 (stereo unspecified)	none
CNC(=O)NC(=O)CSc1nc2sccc2c(=O)n1-c1ccccc1	none
CCOC(=O)C1CCN(c2nc3ccccc3nc2C(C#N)C(=O)NCCc2ccccc2)CC1 (stereo unspecified)	BAZ2B inh inconclusive (no result: GLS inhibitor, JMJD2A Tudor, HP1b binding inh)
O=C(NC(=S)Nc1ccc2c(c1)OCCO2)c1cccc(Br)c1	BAZ2B inh inconclusive, JMJD2A Tudor inconclusive, G9a block inconclusive, HP1b binding inh inconclusive
CN(C1CCCCC1)S(=O)(=O)c1ccc(NC(=O)C2CCCCC2)cc1	none
O=C1OC(c2ccc(F)cc2)=C/C1=C\c1ccc(O)cc1	G9a block 35µM
CC(C)c1ccc(-c2nc3ccccc3s2)cc1	none
Cc1ccc(NC(=O)CN(C)S(=O)(=O)c2cccc3cccnc23)c(C)c1	none
O=C(NCc1ccco1)C1CCN(c2nc3ccccc3n2Cc2ccc(F)cc2)CC1	BAZ2B inh inconclusive, JMJD2A Tudor inconclusive, G9a block 79µM
N#Cc1cc2c(nc1SCc1ccccc1)CCCCC2	none
CN(C)CCCNC(=O)c1cccc(-c2ccc3nncn3c2)c1	none (no result: BAZ2B inh, JMJD2A Tudor, G9a block, HP1b binding inh)
COc1ccc([N+](=O)[O-])cc1/C=N/NC(=O)/C(=C\c1cccs1)NC(=O)c1ccccc1	G9a block 89µM
COc1ccc(CCNc2nc(-c3ccc(O)cc3)cs2)cc1OC	BAZ2B inh inconclusive, JMJD2A Tudor inconclusive, G9a block 22µM
CCOC(=O)c1c2c(n(Cc3ccccc3)c1C)C(=O)C(=O)c1ccccc1-2	JMJD2A Tudor 7.1µM, HP1b binding inh 25µM (no result: BAZ2B inh, G9a block)
COc1ccc(NS(=O)(=O)c2cc(NC(=O)c3cnccn3)ccc2OC)cc1Br	none (no result: BAZ2B inh)
COC(=O)C1=CN(Cc2cccs2)C=C(C(=O)OC)C1c1cccc(Cl)c1	none
Cc1ccc(-n2c(-c3cc(C)n(C)n3)n[nH]c2=S)cc1	JMJD2A Tudor 7.1µM, G9a block 7.9µM
O=S(=O)(Nc1ccc2oc3c(c2c1)CCCC3)c1cc(Cl)ccc1Cl	G9a block inconclusive
CCOc1ccc(C(C)NC(=O)c2ccccc2OCc2c(C)noc2C)cc1OCC (stereo unspecified)	none
CCCCn1c(N)c(N(CC)C(=O)c2ccc(C#N)cc2)c(=O)[nH]c1=O	G9a block 50µM
CCN(c1ccccc1)S(=O)(=O)c1ccc(Cl)c(C(=O)NCc2ccco2)c1	none
COc1ccc(CNc2nc3nc4c(c(=O)n3[nH]2)CCC4)cc1	none (no result: G9a block)
COc1cccc(/C=N/NC(=O)c2ccc(OCc3cccc(Br)c3)cc2)c1	none
COc1ccc(-n2c(SCC(=O)N3CCCCC3C)nnc2-c2cccnc2)cc1 (stereo unspecified)	G9a block 40µM
Cc1cc(-c2n[nH]c(=S)n2/N=C/c2cccc([N+](=O)[O-])c2)n[nH]1	JMJD2A Tudor 7.94µM, G9a block 1.58µM, HP1b binding inh inconclusive
Cc1ccc(C(=O)NNC(=S)NC(=O)c2ccc(Cl)cc2)cc1	G9a block 40µM
COc1cc(CNCc2ccco2)ccc1OCc1ccccc1	BAZ2B inh inconclusive, JMJD2A Tudor 4µM, G9a block 35µM, HP1b binding inh inconclusive
COc1ccc2[nH]c3c(=O)n(N)c(C)nc3c2c1	none
Cc1ccc(CN2CCNC(=O)C2CC(=O)N(C)CCc2ccccc2)cc1 (stereo unspecified)	none
COC(=O)C1=C(C)OC(N)=C(C#N)C1c1ccc(OC)c(CSc2ccccn2)c1 (stereo unspecified)	G9a block 15.8µM
CCOC(=O)c1oc2ccccc2c1NC(=O)COc1cccc(OC)c1	none
Cc1ccc(NC(=S)NNC(=O)c2c(Cl)c(C)nn2C)cc1	G9a block 1.4µM
N#Cc1nc(Cc2cccc3ccccc23)oc1N1CCN(c2ccccc2)CC1	BAZ2B inh inconclusive, JMJD2A Tudor inconclusive, G9a block 22µM, HP1b binding inh inconclusive
O=C(c1ccccc1)c1ccc2ccccc2c1	GLS inhibitor inconclusive (no result: BAZ2B inh, G9a block)
CN(Cc1c(O)ccc2c1oc(=O)c1ccccc12)C1CCCCC1	BAZ2B inh 5.6µM, JMJD2A Tudor 4µM, G9a block inconclusive, HP1b binding inh inconclusive
Cc1ccc(/C(O)=C2\C(=O)C(=O)N(CC(C)O)C2c2ccccn2)cc1 (stereo unspecified)	JMJD2A Tudor 35.5µM (no result: G9a block)
Cc1snc(SCC(=O)c2ccc(Cl)cc2)c1C#N	G9a block 20µM
Cc1ccccc1N=CC=C1OC(C)(C)C(C)(C)O1	G9a block 40µM
CCOCC(=O)Nc1nnc(Cc2ccc(OC)c(OC)c2)s1	G9a block 16µM
CCOC(=O)CSc1nnc(-c2ccc(NS(=O)(=O)c3ccc(C)cc3)cc2)o1	none
CC(=O)c1cccc(NS(=O)(=O)c2ccc3[nH]c4c(c3c2)CCCCC4)c1	JMJD2A Tudor inconclusive, G9a block 16µM
CCOC(=O)C1=C(C)N=c2sc(=C(C)C)c(=O)n2C1c1ccc(N(C)C)cc1 (stereo unspecified)	JMJD2A Tudor 89.1µM (no result: BAZ2B inh, G9a block)
Cc1cc(NC(=O)C2CC(c3ccccc3Cl)=NO2)no1 (stereo unspecified)	none
